Data as given in the supplement of paper PMC9262897, “Low-cost anti-mycobacterial drug discovery using engineered E. coli” (Nature Communications, 2022).
Where a name gives a salt, the structure may show the parent alone. ± gives the standard deviation of the averaged measurements.

Tested on: E. coli TESEC Mtb DapB
Assay: growth (OD600 after 10 h); higher = more growth (less inhibition)
Conditions: arabinose induction (level): High; compound 0.1 mM; raw OD600 reference: median of DMSO wells […], cell-free background 0.041
Protocol: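 TESEC E. coli strains in which the native enzyme is deleted and replaced by arabinose-inducible Mtb Asd, DapB, CysH or TrpD, each grown in its selective medium. Strains were screened against the Prestwick library at 0.1 mM and 1% DMSO in 384-well format at low and high arabinose induction. Growth is read as OD600 after 10 h in triplicate.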

Row | Compound | growth
1 | C[C@]12CC[C@@H]3c4ccc(O)cc4CC[C@H]3[C@@H]1C[C@@H](O)[C@@H]2O [Estriol] | 0.183 ± 0.008
2 | CCN1CCCC1CNC(=O)c1cc(S(=O)(=O)CC)c(N)cc1OC (stereo not given) [Amisulpride] | 0.224 ± 0.02
3 | CN(C)CCC=C1c2ccccc2C=Cc2ccccc21 [Cyclobenzaprine hydrochloride] | 0.175 ± 0.011
4 | CCCCOc1ccc(C(=O)CCN2CCCCC2)cc1 [Dyclonine hydrochloride] | 0.149 ± 0.0069
5 | CN1CCCC(n2nc(Cc3ccc(Cl)cc3)c3ccccc3c2=O)CC1 (stereo not given) [Azelastine HCl] | 0.169 ± 0.0087
6 | N#CC(c1ccc(Cl)cc1)c1c(Cl)cc(-n2ncc(=O)[nH]c2=O)cc1Cl (stereo not given) [Diclazuril] | 0.0518 ± 0.0015
7 | Cc1cccc(CN2CCN(C(c3ccccc3)c3ccc(Cl)cc3)CC2)c1 (stereo not given) [Meclozine dihydrochloride] | 0.209 ± 0.0042
8 | CCCNC(C)C(=O)Nc1ccccc1C (stereo not given) [Prilocaine hydrochloride] | 0.1776 ± 0.0016
9 | NS(=O)(=O)c1cc(C(=O)O)cc(N2CCCC2)c1Oc1ccccc1 [Piretanide] | 0.21 ± 0.029
10 | O=C(O)[C@H]1/C(=C/CO)O[C@@H]2CC(=O)N21 [Clavulanate potassium salt] | 0.182 ± 0.0081
11 | NC(=O)N1c2ccccc2C=Cc2ccccc21 [Carbamazepine] | 0.194 ± 0.018
12 | Oc1c(I)cc(Cl)c2cccnc12 [Clioquinol] | 0.0573 ± 0.0004
13 | CC(C)(Oc1ccc(Cl)cc1)C(=O)O [Clofibric acid] | 0.199 ± 0.016
14 | O=C1Nc2ccc(Cl)cc2[C@@](C#CC2CC2)(C(F)(F)F)O1 [Efavirenz] | 0.0481 ± 0.00017
15 | COC(=O)[C@H]1[C@H]2C[C@@H]3c4[nH]c5cc(OC)ccc5c4CCN3C[C@H]2C[C@@H](OC(=O)c2cc(OC)c(OC)c(OC)c2)[C@@H]1OC [Reserpine] | 0.245 ± 0.0092
16 | CC(C)[N+](C)(CCOC(=O)C1c2ccccc2Oc2ccccc21)C(C)C [Propantheline bromide] | 0.156 ± 0.011
17 | O=C(CCCN1CCC(O)(c2ccc(Br)cc2)CC1)c1ccc(F)cc1 [Bromperidol] | 0.177 ± 0.014
18 | CC(=O)OCC(=O)[C@@]12N=C(C)O[C@@H]1C[C@H]1[C@@H]3CCC4=CC(=O)C=C[C@]4(C)[C@H]3[C@@H](O)C[C@@]12C [Deflazacort] | 0.186 ± 0.0061
19 | OC(Cn1cncn1)(Cn1cncn1)c1ccc(F)cc1F [Fluconazole] | 0.195 ± 0.013
20 | NC(=O)OCC(O)COc1ccc(Cl)cc1 (stereo not given) [Chlorphensin carbamate] | 0.214 ± 0.014

Same assay, conditions: arabinose induction (level): Low; compound 0.1 mM; raw OD600 reference: median of DMSO wells 0.227, cell-free background 0.041

Row | Compound | growth
21 | C[C@]12CC[C@@H]3c4ccc(O)cc4CC[C@H]3[C@@H]1C[C@@H](O)[C@@H]2O [Estriol] | 0.203 ± 0.033
22 | CCN1CCCC1CNC(=O)c1cc(S(=O)(=O)CC)c(N)cc1OC (stereo not given) [Amisulpride] | 0.239 ± 0.031
23 | CN(C)CCC=C1c2ccccc2C=Cc2ccccc21 [Cyclobenzaprine hydrochloride] | 0.203 ± 0.027
24 | CCCCOc1ccc(C(=O)CCN2CCCCC2)cc1 [Dyclonine hydrochloride] | 0.176 ± 0.012
25 | CN1CCCC(n2nc(Cc3ccc(Cl)cc3)c3ccccc3c2=O)CC1 (stereo not given) [Azelastine HCl] | 0.191 ± 0.011
26 | N#CC(c1ccc(Cl)cc1)c1c(Cl)cc(-n2ncc(=O)[nH]c2=O)cc1Cl (stereo not given) [Diclazuril] | 0.0496 ± 0.0011
27 | Cc1cccc(CN2CCN(C(c3ccccc3)c3ccc(Cl)cc3)CC2)c1 (stereo not given) [Meclozine dihydrochloride] | 0.247 ± 0.021
28 | CCCNC(C)C(=O)Nc1ccccc1C (stereo not given) [Prilocaine hydrochloride] | 0.209 ± 0.023
29 | NS(=O)(=O)c1cc(C(=O)O)cc(N2CCCC2)c1Oc1ccccc1 [Piretanide] | 0.245 ± 0.025
30 | O=C(O)[C@H]1/C(=C/CO)O[C@@H]2CC(=O)N21 [Clavulanate potassium salt] | 0.164 ± 0.012
31 | NC(=O)N1c2ccccc2C=Cc2ccccc21 [Carbamazepine] | 0.237 ± 0.046
32 | Oc1c(I)cc(Cl)c2cccnc12 [Clioquinol] | 0.0551 ± 0.0021
33 | CC(C)(Oc1ccc(Cl)cc1)C(=O)O [Clofibric acid] | 0.251 ± 0.037
34 | O=C1Nc2ccc(Cl)cc2[C@@](C#CC2CC2)(C(F)(F)F)O1 [Efavirenz] | 0.048 ± 0.00069
35 | COC(=O)[C@H]1[C@H]2C[C@@H]3c4[nH]c5cc(OC)ccc5c4CCN3C[C@H]2C[C@@H](OC(=O)c2cc(OC)c(OC)c(OC)c2)[C@@H]1OC [Reserpine] | 0.3 ± 0.038
36 | CC(C)[N+](C)(CCOC(=O)C1c2ccccc2Oc2ccccc21)C(C)C [Propantheline bromide] | 0.17 ± 0.0089
37 | O=C(CCCN1CCC(O)(c2ccc(Br)cc2)CC1)c1ccc(F)cc1 [Bromperidol] | 0.215 ± 0.044
38 | CC(=O)OCC(=O)[C@@]12N=C(C)O[C@@H]1C[C@H]1[C@@H]3CCC4=CC(=O)C=C[C@]4(C)[C@H]3[C@@H](O)C[C@@]12C [Deflazacort] | 0.23 ± 0.013
39 | OC(Cn1cncn1)(Cn1cncn1)c1ccc(F)cc1F [Fluconazole] | 0.213 ± 0.032
40 | NC(=O)OCC(O)COc1ccc(Cl)cc1 (stereo not given) [Chlorphensin carbamate] | 0.279 ± 0.041
